# Screens from PubChem.
# An excerpt weighted towards active compounds, which were near 18% of everything screened.
# CtBP-E1A inh: blocks the CtBP interaction with E1A | AlphaScreen GST-E1A/His-CtBP binding, 1536-well; active compounds read low | activity change, % (no concentration beside the values) | hit rate 0.49% among 340,000 | AID 651724; in the data active = activity change below about -65%; inconclusive = mostly about -30% to -63%
#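 Homogeneous bead-based format: GST-tagged E1A captured on glutathione donor beads, His-tagged CtBP on nickel acceptor beads; compounds precede bead addition by 2 h at 37 °C.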
# IL-1B inflam inh: blocks inflammasome-driven IL-1 beta release; THP-1 LPS/ATP IL-1B secretion, AlphaLISA, 16 h; active compounds read low; activity change, % at 57.5 µM; hit rate 4.7% among 360,000; in the data active = activity change below about -50%; inconclusive = mostly about -30% to -49%
#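 Secreted IL-1B measured by AlphaLISA bead assay after 16 h compound exposure of THP-1 cells; compounds (final up to 57.5 uM) added 1 h before LPS (250 ng/mL) and ATP (1.25 mM) stimulation; lower signal means less secretion.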
# TDP1 cell noCPT: qHTS for Inhibitors of human tyrosyl-DNA phosphodiesterase 1 (TDP1): qHTS in cells in absence of CPT. DT40 Tdp1-/- hTDP1 cells, no CPT, ATP luminescence, 48 h. Potency, µM (series often up to 46.2 µM), for inactives: at the top dose activity change, negative = growth inhibition, hits mostly inhibitors. hit rate 15% among 420,000; note: potency is the fitted concentration of half-maximal effect; nearly all actives have a fitted effect of over 55% in size
#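 Growth of hTDP1-complemented DT40 Tdp1-knockout cells is measured by ATP luminescence after at least 48 hr compound exposure at 37 °C, with DMSO substituting for the 20 nM CPT used in the parallel screen.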
# DT40 TDP1 CPT: DT40-hTDP1 cell growth loss with CPT | hit rate 12% among 420,000 | chicken DT40 Tdp1-/-;hTDP1 cells + 20 nM CPT, ATP luminescence, 48 h | AID 686979 | Potency, µM (doses to about 46.2 µM), for the others: at the highest dose activity change, negative = growth inhibition, hits mostly inhibitors; note: potency is the fitted concentration of half-maximal effect; nearly all actives have a fitted effect of over 55% in size
#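 Chicken DT40 Tdp1-/- cells complemented with human TDP1, 400 cells/well, exposed to compounds plus 20 nM camptothecin for at least 48 h at 37 C; viability read as ATP content by CellTiter-Glo luminescence.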
# TDP1 inh: inhibitors of human tyrosyl-DNA phosphodiesterase TDP1; Q9NUW8; recombinant TDP1, AlphaScreen DNA substrate cleavage; Potency, µM (titrated, usually from 130 µM), inactives show at the highest dose activity change, negative = inhibition, hits mostly inhibitors; hit rate 0.28% among 350,000; AID 485290; note: potency is the fitted concentration of half-maximal effect; nearly all actives have a fitted effect of over 40% in size
#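 Recombinant E. coli-expressed Tdp1 (1 nM) preincubated with compound 15 min at RT, then 5'-biotin/3'-phosphotyrosine-FITC DNA substrate (15 nM) added for 5 min. AlphaScreen beads (10 ug/ml) added, 10 min RT; tyrosine-FITC cleavage read as signal loss.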
# Six1-Eya2 blk: inhibitors of human Six1/Eya2 interaction; AlphaScreen GST-Six1/His-Eya2 binding, biochemical; active compounds read low; activity change, % (test concentration not listed); hit rate 0.56% among 360,000; Q15475+O00167; in the data active = activity change below about -65%; inconclusive = mostly about -30% to -63%
# Target sequence (O00167 whole entry, looked up): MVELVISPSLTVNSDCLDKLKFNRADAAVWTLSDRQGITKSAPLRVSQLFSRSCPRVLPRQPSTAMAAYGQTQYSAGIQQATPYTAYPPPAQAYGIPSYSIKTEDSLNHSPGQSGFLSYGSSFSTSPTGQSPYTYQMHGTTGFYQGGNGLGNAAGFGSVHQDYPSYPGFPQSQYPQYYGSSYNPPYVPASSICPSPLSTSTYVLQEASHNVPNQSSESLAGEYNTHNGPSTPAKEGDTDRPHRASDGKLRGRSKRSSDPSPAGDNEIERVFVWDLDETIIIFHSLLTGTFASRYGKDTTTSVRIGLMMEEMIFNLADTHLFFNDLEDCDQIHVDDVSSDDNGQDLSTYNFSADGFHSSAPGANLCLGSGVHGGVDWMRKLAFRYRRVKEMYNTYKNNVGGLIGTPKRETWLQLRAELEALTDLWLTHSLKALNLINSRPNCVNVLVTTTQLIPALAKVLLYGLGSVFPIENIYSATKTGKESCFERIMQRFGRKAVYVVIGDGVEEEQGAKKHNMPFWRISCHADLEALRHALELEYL
# Target sequence (Q15475 whole entry, looked up): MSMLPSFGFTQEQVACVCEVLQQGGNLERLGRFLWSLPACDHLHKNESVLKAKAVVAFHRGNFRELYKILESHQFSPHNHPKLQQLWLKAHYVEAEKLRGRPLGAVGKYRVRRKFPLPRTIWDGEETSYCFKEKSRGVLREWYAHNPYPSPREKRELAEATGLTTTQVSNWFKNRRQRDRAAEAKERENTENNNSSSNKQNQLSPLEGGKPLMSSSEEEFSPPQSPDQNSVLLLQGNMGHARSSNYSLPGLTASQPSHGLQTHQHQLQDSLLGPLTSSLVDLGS
#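 AlphaScreen luminescence read after one hour at 37 °C in darkness. Pin-transferred compounds met GST-Six1 and His-Eya2 protein (5X stock 250 nM/500 nM) plus glutathione donor and Ni-chelate acceptor beads (5X, 50 ug/mL).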
# * marks the source's active call; other numbers are inactive results; u = inconclusive; x = no result given; [ ] = another dose, or the depositor's remark. Unless noted, calls come from the whole dose curve; as a rule, active = well fitted curve in the direction sought with a large enough effect; inconclusive = small, poorly fitted or top-dose-only effect, or another doubt; inactive = no such curve, though single readings can be large; an effect the other way counts as inactive or inconclusive. % is set by controls: 0 for no effect and ±100 for the full control effect.
SMILES,CtBP-E1A inh,IL-1B inflam inh,TDP1 cell noCPT,DT40 TDP1 CPT,TDP1 inh,Six1-Eya2 blk
Clc1ccc(CCNC(c2ccc(Cl)cc2)c2nnc(-c3ccccc3)o2)cc1 (stereo not given),x,x,23µM*,u,-8%,x
COc1ccc(-c2nn(C)c(=O)c3ccccc23)cc1NC(=O)Cn1nc(-c2ccccc2)c2ccccc2c1=O,-5,-8,u,u,5%,-7
Cc1ccc(S(=O)(=O)N(CC(=O)NCc2ccncc2)C2CCCCC2)cc1,5,8,9.2µM*,12µM*,4%,-2
COc1ccc(OC)c(NC(=O)c2c(NC(=O)CCC(=O)O)sc3c2CCCCC3)c1,12,-12,u,u,9%,-2
O=C(NCCc1ccccc1)c1cnc2ccccn2c1=O,12,-5,-16%,-20%,-2%,0
Cc1ccc(C2CC(c3ccccc3C)n3nc(N)nc3N2)cc1 (stereo not given),0,26,2%,-3%,5%,-4
CN(C)CCN1C(=O)c2oc3ccccc3c(=O)c2C1c1ccc(F)cc1 (stereo not given),4,9,-21%,-12%,1%,0
O=C(CCc1nnc(Cc2c[nH]c3ccccc23)o1)NCC1CC12CCCCC2 (stereo not given),-5,-5,26µM*,u,8%,-4
CN1CCN(S(=O)(=O)c2cccc(C(=O)NC3CCCC3)c2)CC1,-21,-1,-16%,-5%,-14%,5
O=C(c1ccc(F)cc1)C1CCN(C(=O)c2ccc(Cl)cc2)CC1,x,-10,18µM*,u,x,-1
CC(=O)c1c(N2CCN(Cc3ccccc3)CC2)nc(=S)n(Cc2ccccc2)c1C,-14,6,16µM*,16µM*,2%,1
O=C(CC1C(=O)NCCN1C(=O)c1ccc(Cl)cc1)Nc1ccc(F)cc1 (stereo not given),-4,-3,11%,1%,3%,8
CCC(CC)C(=O)Nc1nc(-c2ccc3c(c2)CCN3C(=O)C2CC2)c(C)s1,-2,49,23µM*,u,6%,-1
CC1CN(C(=O)c2ccc(NS(=O)(=O)c3ccc(C(C)(C)C)cc3)cc2)CC(C)O1 (stereo not given),1,48,9.2µM*,15µM*,2%,5
COc1ccc(Cn2c(N)c(C#N)c3nc4ccccc4nc32)cc1OC,-23,-5,-22%,-14%,2%,-16
O=C1COc2ccc(C(=O)COC(=O)CCSc3ccc(Cl)cc3)cc2N1,25,48,3%,0%,-8%,2
CCOC(=O)C1CCN(C(=O)C(C)Oc2ccc(Br)cc2)CC1 (stereo not given),-9,-5,u,u,0%,24
CCN(CC)CCCNc1ccc2ncn3c4ccc(O)cc4c(=O)c1c23,1,-93*,0.15µM*,0.15µM*,x,u
Cc1ccc(S(=O)(=O)N2CCCCC2)cc1NC(=O)COC(=O)c1ccc2c(c1)OCO2,4,-25,-2%,-2%,5%,0
O=C(NCC1COc2ccccc2O1)c1ccc(F)c(S(=O)(=O)N2CCOCC2)c1 (stereo not given),6,14,u,18µM*,-11%,-6
O=[N+]([O-])c1ccccc1NC1CCN(Cc2ccccc2)CC1,-25,u,-26%,-2%,4%,u
CCOc1cc(C2CC(=O)Nc3c2c(C)nn3-c2nc(C)cc(C)n2)ccc1O (stereo not given),x,x,u,u,1%,x
CS(=O)(=O)c1ccc(C(=O)OCC(=O)NCc2cccs2)cc1[N+](=O)[O-],-20,-97*,4.6µM*,5.8µM*,1%,-6
COc1ccc(C(=O)OCC(=O)NCc2ccco2)cc1OC,0,-3,-6%,11%,40µM*,-16
CCN1C(=O)[C@H]2[C@@H](c3ccc(OC)cc3)N[C@]3(CCCN(Cc4ccc(Cl)cc4)C3=O)[C@H]2C1=O,-2,13,u,u,x,17
SMILES,CtBP-E1A inh,IL-1B inflam inh,TDP1 cell noCPT,DT40 TDP1 CPT,TDP1 inh,Six1-Eya2 blk
C=CCC(COCc1ccccc1)NS(=O)(=O)c1ccccc1Br (stereo not given),13,-9,u,u,u,10
COc1ccccc1-c1cc(-c2ccccc2)nc(SC(C(N)=O)c2ccccc2)c1C#N (stereo not given),1,15,23µM*,u,1%,4
COc1ccc(O)c(/C=N/NC(=O)CCC(=O)Nc2cccc(C)c2)c1,u,113,21µM*,21µM*,x,u
O=C(c1cccc(-c2nnc(-c3ccccc3)o2)c1)N1CCCCCC1,-12,-14,14µM*,u,4%,-3
CCSc1nnc(NC(=O)C2CC=CCC2C(=O)O)s1 (stereo not given),1,0,-1%,-14%,56µM*,-4
Cc1cccc(N2CCN(C(=S)Nc3ccc4nc(N5CCN(C)CC5)cc(C)c4c3)CC2)c1C,x,4,1µM*,1.3µM*,6%,5
O=C(c1ccc(F)cc1Cl)N(c1ccccn1)C1CCCCC1,0,4,15µM*,18µM*,2%,9
CC1(c2ccc3ccccc3c2)NC(=O)N(CC(=O)N2CCN(S(=O)(=O)c3ccccc3F)CC2)C1=O (stereo not given),2,-2,23µM*,u,3%,0
Cc1cc(C)c(NS(=O)(=O)c2c(C(=O)N3CCOCC3)c(C)n(C)c2C)c(C)c1,x,9,-15%,-19%,0%,1
CCC(C)COC(=O)C(C#N)c1nc2ccccc2nc1N1CCCCC1 (stereo not given),2,-28,16µM*,u,-1%,-3
CCC(=O)Nc1nnc(S(=O)(=O)N(C)c2cc(C)cc(C)c2)s1,x,3,-9%,-1%,x,0
CCCOc1ccc(-c2nc(N3CCN(C)CC3)c3ccccc3n2)cc1,-4,-20,u,23µM*,x,-9
CC12CN3CC(c4ccccc4)(CN(C1)C3c1ccc(O)cc1)C2=O (stereo not given),x,x,u,-6%,-2%,x
COc1cc(F)ccc1-c1csc(C(NC(C)=O)c2cccc(F)c2)n1 (stereo not given),-21,-15,u,u,x,6
CC(=O)NC(=S)Nc1cc(C(F)(F)F)ccc1N1CCOCC1,4,-61*,u,-7%,-1%,-4
CCn1c(=O)c2cc(C(=O)N(C)c3cc(C)ccc3OC)sc2c2ccccc21,0,-84*,u,u,4%,-25
S=c1[nH]nc(-c2cc(-c3ccccc3)n[nH]2)n1/N=C/c1cccc(Cl)c1,-15,21,-22%,u,35µM*,-10
